Screening results deposited in PubChem by National Center for Advancing Translational Sciences (NCATS).
Rows were chosen to be rich in hits. Some 8.6% of all compounds tested hit in one or more screens of this group.
Marburg entry: Marburg virus entry inhibition; Marburg virus pseudotype entry/binding inhibition, cell-based; 18,000 compounds, 6.5% hits; Potency, µM (titrated, usually from 49.2 µM), for inactives: at the top dose activity change, negative = inhibition, actives largely listed as inhibitors
Lassa entry: inhibitors of Lassa virus binding or entry into cells; Lassa virus pseudotyped entry inhibition, cell-based qHTS; Potency, µM (titrated, usually from 49.2 µM), for inactives: at the highest dose activity change, negative = inhibition, hits mostly inhibitors; 18,000 compounds, 4.1% hits; AID 720533
* marks the source's active call; other numbers are inactive results; ? = inconclusive; . = no result shown; ! = not confirmed by another sample; [ ] = dose if it differs, or a comment. Calls come from the whole dose curve; tested in HEK293 cells. % is set by controls: 0 for no effect and ±100 for the full control effect; potency is the fitted concentration of half-maximal effect.

SMILES	Marburg entry	Lassa entry
CN1CCC(OC(=O)C(Oc2ccc(Cl)cc2)Oc2ccc(Cl)cc2)CC1	6%	-26%
O=C(CCCN1CCN(c2ccccn2)CC1)c1ccc(F)cc1	9%	16%[17.8 µM]
CCN1C(=NCc2ccc3c(c2)OCO3)NC(c2ccccc2)C(C(=O)OC)=C1C (centres undefined)	-18%[8.59 µM]	-4%[8.59 µM]
COc1ccc(OC[C@H]2CN3[C@H](c4ccc(Br)cc4)[C@H](C)CC[C@H]3C(=O)O2)cc1	-7%[8.59 µM]	11%[8.59 µM]
O=C(c1ccc(OCCN2CCCCC2)cc1)c1c(-c2ccc(O)cc2)sc2cc(O)ccc12	14µM*	32µM*!
COc1cccc(CCc2ccccc2OCC(CN(C)C)OC(=O)CCC(=O)O)c1 (centres undefined)	11µM*	22µM*
CC(C)c1ccc(-c2cc(-c3cn[nH]c3-c3ccccn3)ccn2)cc1	-3%	16%
COc1cccc(-c2nc3cc4c(cc3cc2CN(C(=O)c2cccs2)C2CC2)CCC4)c1OC	?	13µM*
COC(=O)N[C@@H](c1ccccc1)C(C(=O)OC)C(=O)OC	45%[8.59 µM]	-9%[8.59 µM]
CCN(CC)CCOC(=O)C1(C2CCCCC2)CCCCC1	11µM*!	?
COc1cc(CN2CCC3(CCC(CNC(=O)c4ccccc4)O3)CC2)cc(OC)c1 (centres undefined)	13µM*	-11%
C#CCCCON=C1C[C@@H](O)[C@H](O)[C@H]2[C@@H]3C(=O)N(Cc4ccc5c(c4)OCO5)C(=O)[C@@H]3CC[C@H]12	?	3%[8.59 µM]
COc1cccc2ccc(CN3CCC4(CC3)c3ccccc3[C@@H](NC(=O)c3ccccc3)[C@@H]4O)nc12	?	-4%
Cc1cc(OCc2cn(CC(=O)c3ccc(O)cc3)nn2)cc(C)c1C	22%	?
CC(C)ON(CC(=O)NO)S(=O)(=O)c1ccc(-c2ccccc2)cc1	13%	-26%
NCCCCCCNS(=O)(=O)c1cccc2ccccc12	9%	?
CC[C@@]12CCCN3CCc4c(n(c5ccccc45)[C@](O)(C(=O)OC)C1)[C@H]32	?	-8%
CC(=O)N1C(=O)NC(C)=C(C#N)C1c1ccccc1 (centres undefined)	-10%[8.59 µM]	11%[8.59 µM]
CCCCCCCCCCCC[n+]1ccc2ccccc2c1	11µM*	8.9µM*
CCCCCC(=O)O[C@]1(C(C)=O)CC[C@H]2[C@@H]3CCC4=CC(=O)CC[C@]4(C)[C@H]3CC[C@@]21C	?	32µM*
CN1CCCC(CC2c3ccccc3Sc3ccccc32)C1 (centres undefined)	7.9µM*	?
Cc1ccccc1-c1nc(NC2CCNCC2)c2ccccc2n1	8.9µM*	9%
COC(=O)N1C2CC(=O)O[C@H]3c4cc5c(cc4[C@]1(C)[C@@]3(Br)c1ccccc12)OCO5	8%[8.59 µM]	13%[8.59 µM]
CC(C)OC(=O)Nc1cccc(Cl)c1	24%	-15%
O=C(c1ccc(Nc2nccc(-c3cc4ccccc4s3)n2)cc1)N1CCC(N2CCCC2)CC1	2.2µM*	?
SMILES	Marburg entry	Lassa entry
Cc1nc(-c2ccc(-c3ccc(C(=O)N4CCc5cc6c(cc54)C4(CCN(C)CC4)CO6)cc3)c(C)c2)no1	10µM*	28µM*
O=C(O[C@@H]1Cc2c(O)cc(O)cc2OC1c1ccc(O)c(O)c1)c1cc(O)c(O)c(O)c1 (some centres undefined)	13µM*	6%
Oc1[nH]c2ccccc2c1C=Nc1ccc(-n2cncn2)cc1	-32%	-75%
COc1ccccc1N1CCN(C[C@@H](C(=O)NC(C)(C)C)c2ccccc2)CC1	-30%	-16%
Cc1ccc(O[C@@H]2[C@H](O)CO[C@H]2C=CC#Cc2ccc(C(C)(C)C)cc2)cc1	-35%[8.59 µM]	.
CC(NC(C)(C)C)C(=O)c1cccc(Cl)c1 (centres undefined)	3.5µM*!	28%
Cc1ccc2c(c1)CN(CCNC(=O)c1cc3ccccc3oc1=O)CC(C)O2 (centres undefined)	-23%	0%
CCn1c(-c2nonc2N)nc2cnc(Oc3cccc(NC(=O)c4ccc(N(C)C)cc4)c3)cc21	16%	18%
c1ccc(CCc2nc(-c3ccccc3)oc2NC2CCCCC2)cc1	-13%[8.59 µM]	-13%[8.59 µM]
c1ccc(CCc2nc(-c3ccccc3)oc2Nc2ccc3ccccc3c2)cc1	-22%[8.59 µM]	14%[8.59 µM]
O=C(CCCN1CCN(c2ccc(F)cc2)CC1)NC1c2ccccc2CSc2ccccc21 (centres undefined)	14µM*	-29%
O[C@@H]1C[C@H](c2ccccc2)N(Cc2cccs2)C[C@@H]1n1cc(C2CC2)nn1	26%	10%
C=CCOC(=O)N[C@@H](Cc1ccccc1)C(C(=O)OC)=C(C)NCc1ccccc1	-11%[8.59 µM]	-22%[8.59 µM]
NC12CC3CC(CC(C3)C1)C2	32µM*!	1%
CCOC(=O)[C@@]1([C@@H](NC(=O)OC)c2cccc(C)c2)CCCC1=O	26%[8.59 µM]	9%[8.59 µM]
O=[N+]([O-])c1ccc(/C=N\O)o1	16%	-2%
c1ccc2sc(C3(N4CCCC4)CCCCC3)cc2c1	6.3µM*	1%
C#CCN1CC(=O)N(COC(=O)C2C(C=C(C)C)C2(C)C)C1=O (centres undefined)	-6%	-7%
CC(=O)OC[C@H]1O[C@H](C#Cc2ccccc2)C=C[C@H]1O	-3%[8.59 µM]	5%[8.59 µM]
COC(=O)[C@@H]1C[C@@]23C(=NN=C(SC)C2Nc2ccccc23)N1C(C)=O (some centres undefined)	-23%[8.59 µM]	-9%[8.59 µM]
COC1=C[C@@H](C(=O)N[C@H]2CCCC[C@H]2NC(C)=O)[C@@H](C)[C@H](c2ccccc2)CC1=O	-13%[8.59 µM]	?
COCOCCn1cc(CN2CCS(=O)(=O)N(Cc3ccc(-c4cccc(N(C)C)c4)cc3)C(C)C2=O)nn1 (centres undefined)	9%	18%
COC(=O)[C@@H]1C[C@H](NC(=O)c2ccccn2)CN1Cc1cccc2ccccc12	1%	-2%
CN(C)c1ccc(/C=C2/C(=O)Nc3ccccc32)cc1	8.9µM*	?
Oc1cc2c(cc1O)[C@H]1c3ccc(O)c(O)c3OC[C@@]1(O)C2	?	-14%
C=CC[C@@H]1C=C[C@@H](OC(=O)OCC)[C@@H](COC(=O)OCC)O1	17%[8.59 µM]	-9%[8.59 µM]
N[C@H](C(=O)O)[C@H](O)C(=O)O	14µM*!	?
COC1C(O)C(C)O[C@H](OC2CC[C@@]3(C=O)C4CC[C@]5(C)C(C6=CC(=O)OC6)CC[C@@]5(O)C4CC[C@@H]3C2)C1O (some centres undefined)	?	0.1µM*
Cc1nnc(-c2ccc(C)c(-c3ccc(C(=O)Nc4cccc(C#N)c4)cc3)c2)o1	46%	.
O[C@H]1C[C@H](c2ccc(Cl)cc2)N(Cc2cccs2)C[C@H]1n1cc(C2CC2)nn1	?	-5%
